# Assay results from PubChem BioAssay (Tox21).
# Several values for one entry are separate records, joined by “and”; a condition that tells them apart may be missing. Identical values can stand only once. Records with an inconclusive call do not appear. More than one record can exist for a structure, and the calls need not agree. Activity calls are given as the source filed them. Unless noted, calls follow the shape of the dose curve; as a rule, active = well fitted curve in the direction sought with a large enough effect in the repeat runs; inconclusive = weak or mixed curves; inactive = no such curve, though single readings can be large; an effect the other way counts as inactive or inconclusive.
# Legend:
# [1] = qHTS assay to identify small molecule agonists of the progesterone receptor (PR) signaling pathway - cell viability counter screen (AID 1346799; calls by dose curve; also: nearly all actives have a fitted effect of over 45% in size; also: potency is read from the fitted curve at half-maximal effect)
# Method in brief: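 Here, 3,000 PR-UAS-bla HEK293T cells per well were treated with compounds for 16 hr after a 6 hr preincubation at 37C and 5% CO2; cell viability is the CellTiter-Glo luminescence signal.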
# [2] = qHTS assay to identify small molecule antagonists of the TGF-beta/Smad signaling pathway - cell viability counter screen (AID 1346824); also: nearly all actives have a fitted effect of over 50% in size; also: potency is read from the fitted curve at half-maximal effect
# Method in brief: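 SBE-bla HEK 293T cells, incubated overnight, then compound plus 0.25 ng/mL TGF-beta1 (stock added) for 5 hr at 37 C. Viability was read in the same wells by CellTiter-Glo luminescence after 30 min at room temperature.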
# [3] = qHTS assay to identify small molecule agonists of the TGF-beta/Smad signaling pathway - cell viability counter screen (AID 1346829); also: nearly all actives have a fitted effect of over 45% in size; also: potency is read from the fitted curve at half-maximal effect
# Method in brief: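 Here the cytotoxicity of library compounds is measured in SBE-bla HEK 293T cells treated for 5 hr, using CellTiter-Glo added to wells already read for the beta-lactamase reporter.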
# [4] = target: Thyrotropin-releasing hormone receptor (Homo sapiens) (UniProt P34981); assay: qHTS assay to identify small molecule antagonists of the thyrotropin-releasing hormone receptor (TRHR) signaling pathway (AID 1346877; active = well fitted inhibition curve with a large enough effect in the repeat runs, not every such curve was filed as active; also: potency is read from the fitted curve at half-maximal effect)
# Chain of Thyrotropin-releasing hormone receptor (Homo sapiens) (P34981 whole entry, looked up): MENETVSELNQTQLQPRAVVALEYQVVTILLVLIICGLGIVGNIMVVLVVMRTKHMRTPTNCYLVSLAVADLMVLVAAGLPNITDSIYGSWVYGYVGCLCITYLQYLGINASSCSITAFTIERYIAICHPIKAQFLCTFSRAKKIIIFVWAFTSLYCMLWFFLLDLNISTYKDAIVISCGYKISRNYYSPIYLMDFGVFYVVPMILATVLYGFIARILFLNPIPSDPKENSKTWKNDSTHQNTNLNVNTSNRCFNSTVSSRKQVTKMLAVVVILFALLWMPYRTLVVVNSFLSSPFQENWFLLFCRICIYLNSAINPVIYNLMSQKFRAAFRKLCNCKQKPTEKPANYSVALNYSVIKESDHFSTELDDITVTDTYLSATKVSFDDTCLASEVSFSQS
# Method in brief: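 Cells (TRHR-HEK293) are plated and kept 18 h at 37 °C/5% CO2. A calcium-sensitive dye is added for 2 h, compound follows for 5 min at room temperature, and TRH is then given at 1 nM final.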
# [5] = target: Thyrotropin-releasing hormone receptor (Homo sapiens) (UniProt P34981); assay: qHTS assay to identify small molecule agonists of the thyrotropin-releasing hormone receptor (TRHR) signaling pathway (AID 1346891; calls by dose curve; also: potency is read from the fitted curve at half-maximal effect; as to activation: series mostly up to about 58 µM; % is scaled to controls: 0 for no effect and ±100 for the full control effect)
# Method in brief: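 Screening of agonists relied on calcium signalling in HEK293 cells expressing human TRHR: dye loading 2 h at 37 °C preceded compound addition and a 3-min fluorescence time course.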
# [6] = Human pregnane X receptor (PXR) small molecule agonists, qHTS cell viability counter screen (AID 1346977); also: nearly all actives have a fitted effect of over 50% in size; also: potency is read from the fitted curve at half-maximal effect
# Method in brief: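 Tox21 qHTS format; PXR-Luc HepG2, 2,000/well, charcoal-stripped FBS 5%. Cpd exposure 24hr. Read: CellTiter-Fluor fluorescence, multiplexed with luciferase.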
# [7] = Caspase-3/7 induction in HepG2 cells by small molecules, qHTS assay (AID 1346978); also: nearly all actives have a fitted effect of over 15% in size; also: potency is read from the fitted curve at half-maximal effect
# Method in brief: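 Wild-type HepG2 cells, 2,000/well, settled 5 hr at 37 C and 5% CO2, then compound-treated for 17 hr; caspase-3/7 activity read by luminescent Caspase-Glo 3/7 after 30 min at room temperature.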
# [8] = Caspase-3/7 induction in CHO-K1 cells by small molecules, qHTS cell viability counter screen (AID 1346979); also: potency is read from the fitted curve at half-maximal effect; nearly all actives have a fitted effect of over 35% in size
# Method in brief: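 CellTiter-Fluor viability check, qHTS format: wild-type CHO-K1, 16hr compound treatment, 1hr reagent incubation, fluorescence read.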
# [9] = Caspase-3/7 induction in HepG2 cells by small molecules, qHTS cell viability counter screen (AID 1346981); also: nearly all actives have a fitted effect of over 30% in size; also: potency is read from the fitted curve at half-maximal effect
# Method in brief: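 Steps: seed 2,000 HepG2 cells per well; incubate 5 hr at 37 C; pin-add compounds in DMSO; incubate 16 hr; add CellTiter-Fluor; after 1 hr at 37 C and 5% CO2, read fluorescence.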
# [10] = target: Nuclear receptor subfamily 1 group I member 2 (Homo sapiens) (UniProt O75469); assay: Human pregnane X receptor (PXR) small molecule agonists, qHTS assay (AID 1346982); also: nearly all actives have a fitted effect of over 35% in size; also: potency is read from the fitted curve at half-maximal effect; as to activation: % is scaled to controls: 0 for no effect and ±100 for the full control effect
# Chain of Nuclear receptor subfamily 1 group I member 2 (Homo sapiens) (O75469 whole entry, looked up): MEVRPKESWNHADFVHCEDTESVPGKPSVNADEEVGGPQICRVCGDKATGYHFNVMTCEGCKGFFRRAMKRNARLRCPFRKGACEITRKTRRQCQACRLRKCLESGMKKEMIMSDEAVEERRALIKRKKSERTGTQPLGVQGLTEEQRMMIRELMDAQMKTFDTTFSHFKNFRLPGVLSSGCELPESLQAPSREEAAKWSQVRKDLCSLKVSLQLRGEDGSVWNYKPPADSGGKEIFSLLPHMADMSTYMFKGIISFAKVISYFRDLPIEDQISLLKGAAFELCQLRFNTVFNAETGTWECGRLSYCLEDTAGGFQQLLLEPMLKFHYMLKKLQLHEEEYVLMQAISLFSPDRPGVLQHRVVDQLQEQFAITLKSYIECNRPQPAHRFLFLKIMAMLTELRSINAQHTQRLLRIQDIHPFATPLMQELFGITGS
# Method in brief: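 Agonist mode qHTS: PXR-Luc HepG2 cells plated 5 hr before DMSO-dissolved compounds were pinned in, cultured 24 hr at 37 C, 5% CO2; ONE-Glo luminescence readout.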
# [11] = target: Cytochrome P450 2D6 (Homo sapiens) (UniProt P10635); assay: Cytochrome P450 Family 2 Subfamily D Member 6 (CYP2D6) small molecule antagonists: luciferase reporter qHTS assay (AID 1671196); also: nearly all actives have a fitted effect of over 50% in size; also: potency is read from the fitted curve at half-maximal effect
# Chain of Cytochrome P450 2D6 (Homo sapiens) (P10635 whole entry, looked up): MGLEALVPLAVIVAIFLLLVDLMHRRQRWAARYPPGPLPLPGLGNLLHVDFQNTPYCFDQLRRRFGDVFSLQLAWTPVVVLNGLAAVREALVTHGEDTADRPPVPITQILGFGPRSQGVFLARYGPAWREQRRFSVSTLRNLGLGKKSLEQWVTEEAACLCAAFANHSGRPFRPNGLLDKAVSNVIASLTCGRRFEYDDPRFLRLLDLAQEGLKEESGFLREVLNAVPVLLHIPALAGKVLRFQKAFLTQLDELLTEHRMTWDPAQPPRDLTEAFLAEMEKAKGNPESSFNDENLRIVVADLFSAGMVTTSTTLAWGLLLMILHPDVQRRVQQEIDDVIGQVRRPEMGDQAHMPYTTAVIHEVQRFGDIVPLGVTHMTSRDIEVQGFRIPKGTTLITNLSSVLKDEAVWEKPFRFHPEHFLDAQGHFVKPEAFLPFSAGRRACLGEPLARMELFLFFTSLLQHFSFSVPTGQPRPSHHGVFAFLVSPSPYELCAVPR
# Method in brief: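 P450-Glo format: CYP2D6 converts a proluciferin substrate to luciferin in an NADPH-driven reaction lasting 1 h at room temperature. Light output, proportional to CYP2D6 activity, reflects interference by test chemicals.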
# [12] = target: Cytochrome P450 2C19 (Homo sapiens) (UniProt P33261); assay: Cytochrome P450 Family 2 Subfamily C Member 19 (CYP2C19) small molecule antagonists: luciferase reporter qHTS assay (AID 1671197); also: nearly all actives have a fitted effect of over 65% in size; also: potency is read from the fitted curve at half-maximal effect
# Chain of Cytochrome P450 2C19 (Homo sapiens) (P33261 whole entry, looked up): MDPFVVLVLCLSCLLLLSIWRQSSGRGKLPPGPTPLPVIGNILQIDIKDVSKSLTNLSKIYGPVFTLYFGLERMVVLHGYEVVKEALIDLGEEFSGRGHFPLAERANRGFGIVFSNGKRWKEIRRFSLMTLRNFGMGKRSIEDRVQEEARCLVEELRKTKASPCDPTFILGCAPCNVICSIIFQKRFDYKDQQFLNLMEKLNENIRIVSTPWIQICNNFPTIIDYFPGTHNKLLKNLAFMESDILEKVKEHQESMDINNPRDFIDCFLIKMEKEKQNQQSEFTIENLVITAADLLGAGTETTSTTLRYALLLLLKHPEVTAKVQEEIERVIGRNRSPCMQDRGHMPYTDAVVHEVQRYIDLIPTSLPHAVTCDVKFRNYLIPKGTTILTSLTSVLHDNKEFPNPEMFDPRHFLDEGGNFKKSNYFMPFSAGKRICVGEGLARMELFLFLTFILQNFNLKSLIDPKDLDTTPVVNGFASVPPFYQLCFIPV
# Method in brief: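 Light output is proportional to CYP2C19 activity: proluciferin substrate is converted to luciferin, then detected by a luciferin detection reagent that also stops the 1 h, 37C NADPH-driven reaction. Ketoconazole serves as positive control.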
# [13] = target: Cytochrome P450 2C9 (Homo sapiens) (UniProt P11712); assay: Cytochrome P450 Family 2 Subfamily C Member 9 (CYP2C9) small molecule antagonists: luciferase reporter qHTS assay (AID 1671198); also: nearly all actives have a fitted effect of over 50% in size; also: potency is read from the fitted curve at half-maximal effect
# Chain of Cytochrome P450 2C9 (Homo sapiens) (P11712 whole entry, looked up): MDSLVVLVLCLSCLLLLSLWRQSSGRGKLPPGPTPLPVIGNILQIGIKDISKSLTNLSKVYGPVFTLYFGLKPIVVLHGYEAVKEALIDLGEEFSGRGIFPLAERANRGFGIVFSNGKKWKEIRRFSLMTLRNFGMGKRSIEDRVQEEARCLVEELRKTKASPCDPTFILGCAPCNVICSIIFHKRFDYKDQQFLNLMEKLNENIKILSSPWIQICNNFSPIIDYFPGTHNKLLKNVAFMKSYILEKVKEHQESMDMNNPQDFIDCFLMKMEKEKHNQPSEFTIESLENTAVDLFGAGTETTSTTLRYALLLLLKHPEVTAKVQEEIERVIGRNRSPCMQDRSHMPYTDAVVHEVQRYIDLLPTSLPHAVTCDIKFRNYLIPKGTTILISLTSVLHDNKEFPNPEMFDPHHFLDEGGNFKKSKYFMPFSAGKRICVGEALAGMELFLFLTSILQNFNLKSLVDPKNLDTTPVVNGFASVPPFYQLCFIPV
# Method in brief: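 P450-Glo proluciferin substrate with CYP2C9 enzyme; 10 min RT preincubation, then NADPH regeneration 1 h at 37C; luciferin detection reagent 20 min RT, luminescence in relative luminescence units.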
# [14] = qHTS assay to identify small molecule agonists of the TGF-beta/Smad signaling pathway (AID 1346859; active = well fitted activation curve with a large enough effect in the signal ratio in the repeat runs, not every such curve was filed as active; the % refers to the signal ratio; also: series mostly up to about 77 µM; % is scaled to controls: 0 for no effect and ±100 for the full control effect)
# Method in brief: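 Each well held 4,000 SBE-bla HEK 293T cells incubated overnight before compound addition; 5 hr later the cleavable FRET substrate went on for 2 hr at room temperature, and fluorescence was read at two emissions.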
# [15] = Caspase-3/7 induction in CHO-K1 cells by small molecules, qHTS assay (AID 1346980); also: % is scaled to controls: 0 for no effect and ±100 for the full control effect; nearly all actives have a fitted effect of over 15% in size
# Method in brief: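 Wild-type CHO-K1 cells exposed to compounds for 17hr at 37 C, 5% CO2. Caspase-3/7 activity then measured by Caspase-Glo 3/7 luminescence after 30min at room temperature.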
# [16] = target: Nuclear receptor subfamily 1 group I member 2 (Rattus norvegicus) (UniProt Q9R1A7); assay: Rat pregnane X receptor (rPXR) activation by small molecules, qHTS assay (AID 1346983); details: rPXR luciferase reporter cells, One-Glo luminescence, 24 h; max activation: stronger effect = higher value; also: % is scaled to controls: 0 for no effect and ±100 for the full control effect; nearly all actives have a fitted effect of over 20% in size
# Chain of Nuclear receptor subfamily 1 group I member 2 (Rattus norvegicus) (Q9R1A7 whole entry, looked up): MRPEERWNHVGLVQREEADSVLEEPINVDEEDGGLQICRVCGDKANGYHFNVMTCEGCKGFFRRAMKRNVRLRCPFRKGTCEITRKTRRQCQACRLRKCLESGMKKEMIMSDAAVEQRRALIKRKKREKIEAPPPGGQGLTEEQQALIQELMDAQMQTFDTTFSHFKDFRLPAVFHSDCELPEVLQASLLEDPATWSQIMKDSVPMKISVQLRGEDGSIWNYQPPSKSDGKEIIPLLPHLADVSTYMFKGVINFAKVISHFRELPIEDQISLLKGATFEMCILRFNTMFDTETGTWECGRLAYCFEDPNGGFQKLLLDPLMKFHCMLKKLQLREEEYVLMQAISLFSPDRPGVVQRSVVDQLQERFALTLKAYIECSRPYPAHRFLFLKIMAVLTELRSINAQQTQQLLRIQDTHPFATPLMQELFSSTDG
# Method in brief: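 Cell-based rPXR activation assay: rPXR cells, 2,000 per well, rested 5hr at 37 C, then exposed to compounds in DMSO for 24 hr at 37 C. Luciferase activity read by One-Glo luminescence after 30 min at room temperature.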
# [17] = target: Nuclear receptor subfamily 1 group I member 2 (Homo sapiens) (UniProt O75469); assay: CYP3A4 induction through human pregnane X receptor (PXR) by small molecules, qHTS assay (AID 1346984); also: % is scaled to controls: 0 for no effect and ±100 for the full control effect; nearly all actives have a fitted effect of over 40% in size
# Method in brief: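 Steps: seed DPX-2 cells, 5 hr at 37C; pin-transfer compounds; 24 hr at 37C; add Luciferin-IPA (3uM final), 3 hr at 37C; add One-Glo, 30 min RT; read luminescence.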
SMILES,Potency [1],Potency [2],Potency [3],Potency [4],Potency [5],Potency [6],Potency [7],Potency [8],Potency [9],Potency [10],Potency [11],Potency [12],Potency [13],Potency [14],Potency [15],max activation [16],Potency [17]
CCCOc1sc(C(=O)N2CCC(c3cc(CN)ccc3F)CC2)c(C)c1Br,19.9 µM (active),50.4 µM (active),44.9 µM (active),27.6 µM (active),31.8 µM (active),28.1 µM (active),44.5 µM (active),22.3 µM (active),49.9 µM (active),inactive,18.3 µM (active),3.66 µM (active),1.63 µM (active),,,,
COc1ccc(-n2nc(CCC(=O)N(C)O)cc2-c2ccc(Cl)cc2)cc1,,inactive,inactive,inactive,inactive,,inactive,,,29.8 µM (active),15.5 µM (active),8.71 µM (active),3.89 µM (active),inactive,inactive,,
Oc1ccc(-c2ccc(O)cc2)cc1,inactive,,inactive,inactive,inactive,,inactive,,,48.9 µM (active),,inactive,inactive,inactive,inactive,,
CC=O,45.3 µM (active),25.7 µM (active),28.8 µM (active),,,5.7 µM (active),,4.03 µM (active),inactive,4.53 µM (active),8.34 µM (active),,inactive,,,,
CN(C)CCCN1c2ccccc2CCc2ccccc21,21.7 µM (active) and inactive,,inactive,inactive,inactive,30.6 µM (active) and 23.7 µM (active),inactive,,,,,,,,,,
Cc1cc2c(C(C)C)c(O)c(O)c(C=O)c2c(O)c1-c1c(C)cc2c(C(C)C)c(O)c(O)c(C=O)c2c1O,,,,inactive,inactive,18.8 µM (active),,13.3 µM (active),26.6 µM (active),inactive,inactive,,34.7 µM (active),inactive,,,
O=C(Nc1ccc(Cl)cc1)Nc1ccc(Cl)c(C(F)(F)F)c1,,,15.1 µM (active),inactive,inactive,7.5 µM (active),inactive,11.9 µM (active),29.8 µM (active),9.44 µM (active),,17.4 µM (active),13.8 µM (active),inactive,,,
O=C1c2c(O)ccc([N+](=O)[O-])c2C(=O)c2c([N+](=O)[O-])ccc(O)c21,,48.5 µM (active),48.5 µM (active),,,13.6 µM (active),inactive,12.1 µM (active),24.1 µM (active),inactive,31.4 µM (active),,28 µM (active),inactive,inactive,,
CCN=C1C=CC(=C(c2ccc(N(CC)CC)cc2)c2ccc(N(CC)CC)cc2)c2ccccc21,,27.4 µM (active),24.4 µM (active),,inactive,0.682 µM (active),inactive,0.963 µM (active),8.58 µM (active),,,17.7 µM (active),15.8 µM (active),,inactive,,
C=C[C@](C)(O)CC[C@@H]1[C@@]2(C)CCCC(C)(C)[C@@H]2CC[C@@]1(C)O,,,inactive,,,,68.6 µM (active),54.5 µM (active),,9.69 µM (active),,1 µM (active),3.17 µM (active),inactive,inactive,,
C=C(c1ccc(C(=O)O)cc1)c1cc2c(cc1C)C(C)(C)CCC2(C)C,,inactive,inactive,,,inactive,68.6 µM (active),61.1 µM (active),,,inactive,inactive,27.5 µM (active),inactive,,-18.2% (inactive),inactive
C[n+]1c2cc(N)ccc2cc2ccc(N)cc21 (tested in a mixture with another compound),,inactive,inactive,inactive,7.56 µM (active),,9.44 µM (active),,,,15.5 µM (active),38.9 µM (active),inactive,,inactive,-10.5% (inactive),
COc1ccccc1OCCNCC(O)COc1cccc2[nH]c3ccccc3c12 (centres undefined),15 µM (active),inactive,inactive,inactive,inactive,23.7 µM (active),,29.8 µM (active),,8.41 µM (active),,,,inactive,,7.65% (inactive),
